Screens: PubChem, Buhrlage Lab, Dana-Farber Cancer Institute and Novartis Institutes for BioMedical Research (Cambridge, Mass)
USP17 block – inhibitors of human USP17 deubiquitinase; inhibition, % at 50 µM; 47,000 compounds, 6.5% hits; purified USP17, Ub-rhodamine cleavage fluorescence, 3 h; AID 1645855, 2021; Ubiquitin carboxyl-terminal hydrolase 17-like protein 5 (Homo sapiens), A8MUK1
USP10 block – inhibitors of human USP10 deubiquitinase; purified USP10, Ub-rhodamine fluorescence, 60 min; inhibition, % at 20 µM; 47,000 compounds, 1.1% hits
Target sequence (Q14694 whole entry, looked up): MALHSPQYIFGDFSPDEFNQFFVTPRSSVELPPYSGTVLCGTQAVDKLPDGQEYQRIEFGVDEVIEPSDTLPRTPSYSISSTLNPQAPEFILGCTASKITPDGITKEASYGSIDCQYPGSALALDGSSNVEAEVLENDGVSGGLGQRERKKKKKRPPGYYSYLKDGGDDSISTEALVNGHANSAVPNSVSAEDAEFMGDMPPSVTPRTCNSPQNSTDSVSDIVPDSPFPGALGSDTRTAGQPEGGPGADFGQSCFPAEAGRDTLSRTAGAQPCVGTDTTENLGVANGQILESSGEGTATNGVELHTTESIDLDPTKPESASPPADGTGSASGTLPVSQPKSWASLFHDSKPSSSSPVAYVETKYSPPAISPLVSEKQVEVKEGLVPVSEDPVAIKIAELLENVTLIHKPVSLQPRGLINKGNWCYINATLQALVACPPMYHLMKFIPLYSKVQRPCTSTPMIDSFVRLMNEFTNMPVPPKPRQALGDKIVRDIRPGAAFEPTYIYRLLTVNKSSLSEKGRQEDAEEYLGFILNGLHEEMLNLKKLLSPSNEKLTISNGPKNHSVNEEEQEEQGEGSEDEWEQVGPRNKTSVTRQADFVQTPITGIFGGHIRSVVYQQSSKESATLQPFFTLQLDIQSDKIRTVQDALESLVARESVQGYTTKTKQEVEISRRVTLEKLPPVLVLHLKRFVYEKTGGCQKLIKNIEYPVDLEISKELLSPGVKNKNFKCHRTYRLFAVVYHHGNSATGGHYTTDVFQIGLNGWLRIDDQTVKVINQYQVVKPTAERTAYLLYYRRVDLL
USP30 block – inhibitors of human USP30 deubiquitinase. purified USP30, Ub-rhodamine cleavage fluorescence. inhibition, % at 25 µM. 47,000 compounds, 5.3% hits. AID 1645860, 2021
USP28 inh – inhibitors of human USP28 deubiquitinase; Ubiquitin carboxyl-terminal hydrolase 28 (Homo sapiens), Q96RU2; purified USP28, Ub-rhodamine cleavage fluorescence, 30 min; inhibition, % at 25 µM; 47,000 compounds, 3% hits; AID 1645857, 2021
USP8 inh – inhibitors of human USP8 deubiquitinase; Ubiquitin carboxyl-terminal hydrolase 8 (Homo sapiens), P40818; purified USP8, Ub-rhodamine cleavage fluorescence, 30 min; inhibition, % at 20 µM; 47,000 compounds, 4.2% hits
USP7 inh – inhibitors of human USP7 deubiquitinase; 47,000 compounds, 0.3% hits; purified USP7, Ub-rhodamine cleavage fluorescence; inhibition, % at 20 µM; AID 1645854, 2021
* = called active by the depositor. Sampled rows, rich in hits. Any-hit rate of the full collection: about 13%. Cut-off read from the data, not from the text of the source: active = inhibition above about 30%; inactive = the rest.

How did Cc1ccc(NC(=O)CC2=NC(=O)C(CC(=O)Nc3ccccc3C)S2)cc1 (centres undefined) do in these assays?
USP17 block: -21; USP10 block: 20; USP30 block: -22; USP28 inh: 0; USP8 inh: 39*; USP7 inh: -1

How did COc1ccc(NC(=O)COc2ccc(C(=O)c3ccc(F)cc3)cc2)c(OC)c1 do in these assays?
USP17 block: 10; USP10 block: 1; USP30 block: 9; USP28 inh: -1; USP8 inh: 9; USP7 inh: 6

What do the screens show for `Cc1nnc(C(=O)Nc2ccc(C(=O)NCc3ccc(F)cc3)cc2)s1`?
USP17 block: -6; USP10 block: 18; USP30 block: -20; USP28 inh: -7; USP8 inh: 4; USP7 inh: 4

What do the screens show for `CC(=O)OCCc1c(C)nc2c(C#N)cnn2c1N1CCCC1`?
USP17 block: -8; USP10 block: -2; USP30 block: -8; USP28 inh: -7; USP8 inh: -4; USP7 inh: -10

How did CCc1cc(C(=O)c2ccc(OC)cc2)c(NC(=O)CSc2nnc(-c3cccs3)n2C)s1 do in these assays?
USP17 block: 61*; USP10 block: 21; USP8 inh: -18; USP7 inh: -3

What do the screens show for `COC(C)C(NC(=O)[C@@H]1CCCN1C)[C@H]1O[C@H](SCCOC(=O)c2ccccc2O)[C@H](O)[C@@H](O)[C@H]1O` (some centres undefined)?
USP17 block: 0; USP10 block: 0; USP30 block: 21; USP28 inh: -1; USP8 inh: 5; USP7 inh: 4

Results for CS(=O)(=O)N(Cc1ccco1)Cc1cc2ccccc2[nH]c1=O ?
USP17 block: -13; USP10 block: -1; USP30 block: -3; USP28 inh: 4; USP8 inh: -2; USP7 inh: -2

What do the screens show for `CC(=O)Nc1ccc(S(=O)(=O)N(C)CC(=O)Nc2ccccc2N2CCN(C)CC2)cc1`?
USP17 block: -6; USP10 block: -4; USP30 block: 0; USP28 inh: -15; USP8 inh: -5; USP7 inh: -2

Results for COc1ccc(S(=O)(=O)N2CCC(C(=O)Nc3nc4c(F)cccc4s3)CC2)cc1 ?
USP17 block: 0; USP10 block: 4; USP30 block: -27; USP28 inh: 9; USP8 inh: 1; USP7 inh: 1

How did Cc1ccc(NC(=O)Cn2c3ncccc3c(=O)n2-c2ccccc2)cc1 do in these assays?
USP17 block: 3; USP10 block: 2; USP30 block: -80; USP28 inh: -5; USP8 inh: 2; USP7 inh: 5

What do the screens show for `Cc1ccc(-c2cc(C(=O)Nc3ccc(S(N)(=O)=O)cc3)[nH]n2)c(O)c1`?
USP17 block: 39*; USP10 block: 16; USP30 block: 32*; USP28 inh: 48*; USP8 inh: 0

What do the screens show for `COc1ccc(-c2cc(C(C)=O)c(C)n2CCC(=O)Nc2ccc(C)cn2)cc1`?
USP17 block: -44; USP10 block: -3; USP30 block: -132; USP28 inh: -43; USP8 inh: -19; USP7 inh: 1

What do the screens show for `O=C(Nc1cccc(Oc2ccccc2)c1)c1c(F)cccc1F`?
USP17 block: -4; USP10 block: -4; USP30 block: -23; USP28 inh: 36*; USP8 inh: -8; USP7 inh: -2

Results for CC(C)Cc1nc2sc3c(SCC(=O)NC4(c5ccccc5)CCCC4)ncnc3c2c2c1CCC2 ?
USP17 block: 42*; USP10 block: 14; USP30 block: 26; USP28 inh: 20; USP8 inh: -33; USP7 inh: 12

How did Cc1ccc2c(=O)c(C(=O)N3CCC(C)CC3)cn(CC(N)=O)c2n1 do in these assays?
USP17 block: -2; USP10 block: -2; USP30 block: 0; USP28 inh: 0; USP8 inh: 9; USP7 inh: 3

What do the screens show for `Cc1nc(NCc2ccccc2F)ncc1C(=O)NCc1ccccc1`?
USP17 block: 46*; USP10 block: 4; USP30 block: 24; USP28 inh: 4; USP8 inh: 16; USP7 inh: 5

What do the screens show for `CCc1ccc(-n2ccc(=O)c(-c3nc(-c4ccncc4)no3)n2)cc1`?
USP17 block: 39*; USP10 block: -2; USP8 inh: -2; USP7 inh: -18

Results for CCOc1ccccc1C(=O)Nc1ccc(-c2nccs2)cc1 ?
USP17 block: 13; USP10 block: 5; USP30 block: 31*; USP28 inh: 5; USP8 inh: -20; USP7 inh: -4

How did COc1cc(O)c2c(=O)c3c(C)cc(O)c(Cl)c3oc2c1 do in these assays?
USP17 block: 22; USP10 block: 26; USP30 block: 2; USP28 inh: 11; USP8 inh: 12; USP7 inh: 0

How did O=C(Nc1cccc2cnccc12)N1CCCCCC1 do in these assays?
USP17 block: 34*; USP10 block: 2; USP30 block: 4; USP28 inh: 10; USP8 inh: 4; USP7 inh: 2

How did Cn1nccc1-c1cccc(-c2noc(-c3ccc(F)cc3)n2)c1 do in these assays?
USP17 block: 5; USP10 block: 1; USP30 block: -1; USP28 inh: -6; USP8 inh: -4; USP7 inh: -3

What do the screens show for `Cc1ccc(C(=O)NC(C(=O)OCC(=O)c2cc(C)n(-c3ccc4c(c3)OCO4)c2C)C(C)C)cc1` (centres undefined)?
USP17 block: 29; USP10 block: 4; USP30 block: -8; USP28 inh: 17; USP8 inh: 52*; USP7 inh: 7

What do the screens show for `O=C(NC1CCCCC1)N1CC[C@H](c2nc3ccccc3o2)C1`?
USP17 block: 1; USP10 block: -1; USP30 block: 0; USP28 inh: -1; USP8 inh: 0; USP7 inh: 0

What do the screens show for `COc1ccc(NC(=O)CSc2nc(-c3ccc4c(c3)OCO4)ccc2C#N)cc1OC`?
USP17 block: 33*; USP10 block: -4; USP30 block: -65; USP28 inh: 14; USP8 inh: -21; USP7 inh: -5

Results for O=C(Nc1ccc(F)cc1F)c1ccc(-c2nc(-c3ccc(F)cc3)cs2)cc1 ?
USP17 block: 3; USP10 block: 11; USP30 block: 2; USP28 inh: 3; USP8 inh: 14; USP7 inh: 8
